High-throughput results: PubChem, National Center for Advancing Translational Sciences (NCATS)
PLK1 PBD inh: blocks phosphopeptide binding to human PLK1 polo-box domain | 360,000 compounds, 2.8% hits | P53350 | AID 720504 | Potency, µM, most hits filed as inhibitors | Plk1 PBD binding of FITC phosphopeptide, fluorescence polarization; further: series mostly up to about 57 µM; nearly all actives have a fitted effect of over 65% in size
VDR inhibitor: blocks the human vitamin D receptor. VDR-SRC2-3 peptide fluorescence polarization, 2 h. Potency, µM, actives largely listed as inhibitors. 400,000 compounds, 0.93% hits. AID 504847
Target sequence (P11473 whole entry, looked up): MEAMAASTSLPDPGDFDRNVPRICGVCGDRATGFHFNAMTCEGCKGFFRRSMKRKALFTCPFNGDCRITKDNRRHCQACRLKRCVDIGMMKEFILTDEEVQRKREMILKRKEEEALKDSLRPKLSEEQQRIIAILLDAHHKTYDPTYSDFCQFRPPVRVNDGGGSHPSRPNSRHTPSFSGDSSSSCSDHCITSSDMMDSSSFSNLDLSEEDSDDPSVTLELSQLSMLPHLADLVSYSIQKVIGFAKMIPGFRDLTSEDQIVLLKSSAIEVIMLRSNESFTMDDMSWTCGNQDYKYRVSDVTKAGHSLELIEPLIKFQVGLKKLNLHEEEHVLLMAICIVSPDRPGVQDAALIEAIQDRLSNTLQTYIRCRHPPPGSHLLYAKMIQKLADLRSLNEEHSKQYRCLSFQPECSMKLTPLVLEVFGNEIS
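After 23 nl compound addition and a short centrifugation, plates sat for 2 hours at ambient temperature; polarization of fluorescence then indicated loss of VDR binding to peptide SRC2-3.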
BAZ2B block: blocks human BAZ2B | Q9UIF8 | AlphaScreen BAZ2B-H3K14Ac peptide displacement | Potency, µM (highest dose often 114 µM), usual class: inhibitors | 360,000 compounds, 4.4% hits | AID 504333; further: nearly all actives have a fitted effect of over 60% in size
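AlphaScreen luminescence quantifies BAZ2B engagement of H3K14Ac peptide; the protein and biotinylated peptide are both at 50 nM final, buffer PBS pH 7.4 with 0.01% Tween-20, all steps at room temperature.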
L3MBTL1 block: L3MBTL1 (human) inhibition. Q9Y468. AlphaScreen L3MBTL1–H3K9me1 peptide binding. Potency, µM (doses to about 57.1 µM), most hits filed as inhibitors. 230,000 compounds, 0.66% hits; further: nearly all actives have a fitted effect of over 60% in size
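L3MBTL1 (50 nM) pre-complexed 30 min with biotinylated H3(1-15)K9me1 peptide (75 nM), then compounds added for 30 min at room temperature; AlphaScreen streptavidin donor/nickel chelate acceptor beads (10 ug/mL final) read after 30 min dark incubation.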
HP1b binding inh: inhibitors of HP1-beta chromodomain binding to methylated histone tails; P83916; 390,000 compounds, 0.56% hits; AlphaScreen HP1-beta / biotin-H3K9me3 peptide binding; Potency, µM (top dose mostly 114 µM), actives largely listed as inhibitors; further: nearly all actives have a fitted effect of over 70% in size
Target sequence (P83916 whole entry, looked up): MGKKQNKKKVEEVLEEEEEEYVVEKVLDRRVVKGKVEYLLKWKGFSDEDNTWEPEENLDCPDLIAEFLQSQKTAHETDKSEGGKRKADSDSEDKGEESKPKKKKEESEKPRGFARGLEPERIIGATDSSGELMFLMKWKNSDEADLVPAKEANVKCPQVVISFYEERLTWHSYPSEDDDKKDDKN
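Compound inhibition of the preformed complex between 50 nM HP1-beta and 50 nM biotinylated H3K9me3 peptide was read by AlphaScreen. Buffer was PBS pH 7.4 with 0.01% Tween-20. Incubations ran 30 min at room temperature, with 10 ug/mL donor/acceptor beads.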
JMJD2A Tudor: inhibitors of human JMJD2A Tudor domain. O75164. AlphaScreen JMJD2A-Tudor / H3K4me3 peptide binding. AID 504339. Potency, µM (titrated, usually from 114 µM), hits mostly inhibitors. 390,000 compounds, 4.4% hits; further: nearly all actives have a fitted effect of over 50% in size
A number is an active result; n = inactive; u = inconclusive; x = no result shown; [ ] = another dose, or the depositor's remark. Hits are enriched below; roughly 6.9% of the tested compounds scored in any of these assays. The call rests on the fitted dose curve; in most records, active means well fitted curve in the direction sought with a large enough effect; inconclusive means small, poorly fitted or top-dose-only effect, or another doubt; inactive means no such curve, though single readings can be large; an effect the other way counts as inactive or inconclusive.

SMILES	PLK1 PBD inh	VDR inhibitor	BAZ2B block	L3MBTL1 block	HP1b binding inh	JMJD2A Tudor
NC(=O)c1cc(S(=O)(=O)NCCCc2ccccc2)cs1	27µM	n	n	x	n	n
C#CCOCCOCCOCCNc1nc(N2CCN(C(=O)[C@H](CCCCN)n3cc([C@@H](N)[C@H](C)CC)nn3)CC2)nc(N2CCN(C(=O)[C@H](CCCCN)n3cc([C@@H](N)CC(N)=O)nn3)CC2)n1	n	n	x	n	n	n
CC(C)C1CC(O)(C2(O)CCCCC2)ON1 (stereo unspecified)	3.4µM	n	n	x	u	n[11.4 µM]
Cc1ccc2nc(-c3ccc(N4CCOCC4)cc3)c(Nc3ccccc3C)n2c1	x	n	10µM	x	u	14µM
CCCC(C)c1nnc(NC(=O)CN2C(=O)c3ccccc3C2=O)s1 (stereo unspecified)	27µM	n	u	n	n	n
CCn1c(-c2cc(-c3ccccc3OC)nc3ccccc23)n[nH]c1=S	n	n	n	n	n	56.2µM
CC(C)CC(=O)Nc1cccc(-c2nc3ccccc3[nH]2)c1	26.7µM	u	n	x	n	n[11.4 µM]
COC1[C@@H](OC)C[C@H](C)[C@@H](OC)C2=CC(=O)C=C(NC(=O)/C(C)=C/C=C\[C@H](OC)[C@@H](OC(N)=O)/C(C)=C/[C@@H]1C)C2=O (stereo partly specified)	x	79.4µM	x	x	x	x
CCc1ccc(-n2c(SCc3ccccc3C)nc3[nH]ncc3c2=O)cc1	x	n	u	x	n	u
O=C(NCc1ccc(Cl)cc1)c1csc(-c2cccnc2)n1	30µM	n	n	x	n	u
CN(C)c1ccc(-c2nn3c(-c4ccccc4Cl)nnc3s2)cc1	n	n	n	n	n	n
CC(=O)Nc1cccc(CCc2nc3ccccc3[nH]2)c1	u	70.8µM	n	n	n	u
S=c1[nH]nc(Cc2ccc(Cl)cc2)o1	34µM	n	u	x	n	u
CCCOC(=O)c1c(-c2ccccc2)c(-c2ccccc2)nn(C)c1=O	x	n	n	x	n	n
NC(=O)c1sc2nc3c(c(-c4ccco4)c2c1N)CCCC3	n	n	n	x	n	n
CCCOc1ccc(/C(O)=C2/C(=O)C(=O)N(CCCn3ccnc3)C2c2ccco2)cc1 (stereo unspecified)	n	n	n	n	n	u
CCOc1ccc(OCC(=O)NCCS(=O)(=O)N2CCN(c3ccccc3F)CC2)cc1	x	n	n	x	n	n
CCCc1cc(C(=O)Nc2cccc(-c3nn[nH]n3)c2)sc1C	n	x	x	x	x	x
CN(C)CCOc1cccc(Cl)c1	n	n	u	n	u	22.4µM
CCOC(=O)c1[nH]c(C)c(CCC(=O)NCc2ccc(OC(C)C)cc2)c1C	x	n	n	x	n	n
COC(=O)Cn1cnc2sc3c(c2c1=O)CCCC3	n	n	n	n	n	n
Cc1ccc(CN2CCN(/N=C/c3cccnc3)CC2)cc1	n	n	n	n	n	n
Cc1ccc(S(=O)(=O)Nc2ccc(S(=O)(=O)N3CCOCC3)cc2)cc1[N+](=O)[O-]	n	n	n	x	n	n
CCOC(=O)c1c(S(=O)(=O)N2CCN(c3ccccc3OC)CC2)c(C)n(C)c1C	x	n	n	x	n	n
Cc1ccc(CNC(=O)CSCc2ccccc2C)cc1	x	n	n	x	n	n
SMILES	PLK1 PBD inh	VDR inhibitor	BAZ2B block	L3MBTL1 block	HP1b binding inh	JMJD2A Tudor
O=C(O)c1ccc(-n2c(/C=C/c3ccccc3)nc3ccccc3c2=O)cc1	n	n	n	x	n	n
CC(C)CN(C(=O)COC(=O)CCc1c[nH]c2ccccc12)C1CCS(=O)(=O)C1 (stereo unspecified)	n	n	u	x	n	n
Cc1ccc(N2C(=O)C3C4C=CC(CNC(=S)N5CCN(c6ccccc6)CC5)(O4)C3C2=O)cc1 (stereo unspecified)	n	n	x	x	u	u
CN(C)S(=O)(=O)c1ccc(=S)[nH]c1	23.8µM	n	x	n	u	56.2µM
Clc1ccccc1/C=N/c1cc(-c2ccccc2)nn1-c1ccccc1	16.8µM	u	u	n	n	u
CC(=O)c1cccc(NC(=O)Nc2c(C)n(C)n(-c3ccccc3)c2=O)c1	x	n	n	x	n	n
CC(=O)OC1CCC23CC1(C)CCC2C(C)(C)CC3OC(C)=O (stereo unspecified)	x	n	x	x	x	x
C=CCNC(=O)C1CC(=O)N(c2ccc(OCC(=O)Nc3ccc(Cl)cc3)cc2)C1 (stereo unspecified)	u	u	n	x	n	70.8µM
Cc1nc2sc(C(=O)NCc3ccc(Cl)cc3)c(NC(=O)c3ccccc3)c2c(C)c1C	x	n	n	x	n	n
Cc1c(NC(=O)Nc2ccc(C#N)cc2)c(=O)n(-c2ccccc2)n1C	u	n	n	x	n	n
CC(NC(=O)CN1C(=O)COc2ccc(S(=O)(=O)N3CCCCCC3)cc21)c1ccccc1 (stereo unspecified)	x	n	n	x	n	n
COc1ccc(/C=C2/CCC(CN3CCOCC3)C2=O)cc1 (stereo unspecified)	5.3µM	u	x	x	u	79µM
CCOC(=O)c1ccc(NC(=O)C2=C(C)Nc3nc(SCc4ccc(Cl)cc4)nn3C2c2ccc(C)cc2)cc1 (stereo unspecified)	x	n	n	x	n	n
Cc1cccc(N(C)c2cc(C)nc3nc(C)nn23)c1	29.9µM	n	n	n	n	n
C#CCOCCOCCOCCNc1nc(N2CCN(C(=O)[C@H](CCC(=O)O)n3cc([C@@H](N)[C@H](C)CC)nn3)CC2)nc(N2CCN(C(=O)[C@H](CCCCN)n3cc([C@@H](N)CC(N)=O)nn3)CC2)n1	n	n	x	n	n	5.6µM
CCOCN(C(=O)Cn1cnc2cc(C)c(C)cc21)c1c(C)cccc1CC	x	n	n	x	n	n
COc1ccc(C2CC(=O)c3cnc(N4CCN(Cc5ccccc5)CC4)nc3C2)cc1 (stereo unspecified)	21µM	n	n	n	n	n[11.4 µM]
O=C(Cc1ccccc1)N(Cc1cccnc1)c1nc2c(F)cccc2s1	x	n	n	x	n	40µM
Clc1ccc(/C=N/N2CCN(Cc3ccccc3Cl)CC2)cc1	n	n	35.5µM	n	n	44.7µM
CCOCCCNC(=S)N1CCC(C(=O)c2ccc(C)cc2)CC1	n	n	n	n	n	n
COc1ccc(-c2c(C(=O)O)nc3ccccc3c2C(=O)O)cc1	n	n	n	n	n	25.1µM
O=C(c1ccc(Cl)cc1Cl)n1nnc2ccccc21	x	3.55µM	x	x	x	x
CCOC(=O)c1c(C)[nH]c(C(=O)N/N=C/c2cc([N+](=O)[O-])ccc2O)c1C	n	n	45µM	x	n	79µM
O=C(Nc1nc2ccccc2n1CCN1CCOCC1)c1ccccc1	n	n	n	n	n	n
Cn1nnnc1SCC1=C(C(=O)O)N2C(=O)C(NC(=O)Cn3nc(C(F)F)cc3C3CC3)C2SC1 (stereo unspecified)	n	n	70.8µM	x	n	n
SMILES	PLK1 PBD inh	VDR inhibitor	BAZ2B block	L3MBTL1 block	HP1b binding inh	JMJD2A Tudor
CCCC(=O)NC(c1ccc2c(c1)OCO2)c1cc(Cl)c2cccnc2c1O (stereo unspecified)	n	n	n	n	n	n
O=C(NC1CCCCC1)C(c1ccncc1)N(Cc1ccccc1)C(=O)c1ccc(-c2ccccc2)[nH]1 (stereo unspecified)	n	n	u	n	n	u
CCCN(CC(=O)Nc1cc(Cl)ccc1Cl)C(=O)c1ccccc1SCC(=O)N1CCCC1	n	n	n	n	n	n
Cc1cc(C)c(NC(=O)CN2C(=O)CCSc3ccc(S(=O)(=O)N4CCCC4)cc32)c(C)c1	x	n	n	x	n	n
COc1cccc(-n2c(=O)c3c(C)c(C)sc3n(CC(=O)NCc3ccccc3)c2=O)c1	x	n	n	x	n	n
Cc1cc(C)cc(-n2cc[nH]c2=S)c1	n	n	n	u	n	7.94µM
CC(C)(C)[C@H]1C=C(C(=O)Nc2ccccc2)O[C@@H](OCCCCO)C1	n	n	x	x	n	n
Cc1ccccc1Nc1nnc(-c2ccc(C)c(S(=O)(=O)N3CCCCC3)c2)c2ccccc12	x	n	n	x	n	n
Cc1ccc(C(C)C)c(OCC(=O)Nc2ccc(S(=O)(=O)Nc3onc(C)c3C)cc2)c1	x	n	56µM	x	n	n
Cc1onc(-c2c(F)cccc2Cl)c1C(=O)ONC(=O)c1ccco1	n	n	n	x	n	40µM
